KB-3-1 tox – KB-3-1 parental cell cytotoxicity | KB-3-1 viability, CellTiter-Glo ATP luminescence, 72 h | Potency, µM (top dose mostly 46.1 µM), actives largely listed as cytotoxic | 1.4% of 400,000 active; note: % is set by controls: 0 for no effect and ±100 for the full control effect; nearly all actives have a fitted effect of over 60% in size
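Using CellTiter-Glo luminescence, growth of non-resistant KB-3-1 adenocarcinoma cells is assessed 72 h after pin-tool compound addition at 37 °C. Normalized responses across the concentration series yield fitted curves.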
ELG1 DNA repair – inhibitors of ELG1-dependent DNA repair in HEK293T cells | AID 504467 | Potency, µM (titrated, usually from 46.1 µM), inactives show at the highest dose activity change, negative = inhibition, usual class: inhibitors | HEK293T ELG1-luciferase reporter, luminescence, 16 h; DNA damage induced by 5-fluorouridine | 2.3% of 330,000 active; note: % is set by controls: 0 for no effect and ±100 for the full control effect; nearly all actives have a fitted effect of over 55% in size
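Overnight (16 hr) co-exposure of 2,000 cells/well to 5-fluorouridine and compound at 37 °C preceded detection. Luciferase was quantified via ONE-Glo luminescence; loss of signal denotes inhibition.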
KB-V1 MDR tox – KB-V1 MDR subline cytotoxicity; Potency, µM (highest dose often 46.1 µM), most hits filed as cytotoxic; KB-V1 MDR cells viability, CellTiter-Glo, 72 h; AID 1347076; 3.4% of 400,000 active; note: % is set by controls: 0 for no effect and ±100 for the full control effect; nearly all actives have a fitted effect of over 60% in size
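Cytotoxicity toward P-gp-expressing KB-V1 cells was determined as loss of CellTiter-Glo luminescence after 72 h at 37 degrees C. Compounds were tested in quantitative HTS format across a concentration range, with curves fitted to normalized data.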
MCF10A rereplic – induces DNA re-replication in MCF 10a normal breast cells. Potency, µM (series often up to 46.1 µM), inactives show at the top dose activity, positive = re-replication, most hits filed as activators. 2.9% of 350,000 active. MCF 10A DNA re-replication, Hoechst nuclear intensity, 48 h; note: % of control where 0% means no effect; nearly all actives have a fitted effect of over 50% in size
SW480 rereplic – DNA re-replication induction in SW480 cells | 1.8% of 340,000 active | SW480 DNA re-replication, Hoechst DNA content imaging, 48 h | Potency, µM (doses to about 46.1 µM), for inactives: top-dose re-replication activation, usual class: activators | AID 624297; note: % of control where 0% means no effect; nearly all actives have a fitted effect of over 55% in size
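Image-based DNA-content assay: after two days of treatment, nuclei were labelled with the DNA dye Hoechst and imaged, and hits were compounds raising the count of nuclei showing high fluorescence intensity.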
* = called active by the depositor; i = inactive; ? = inconclusive; · = no result shown; [ ] = another dose, or the depositor's remark. In the library only some 8.1% were active in any assay of this set; here they are far more common. Calls come from the whole dose curve; as a rule, active = well fitted curve in the direction sought with a large enough effect; inconclusive = small, poorly fitted or top-dose-only effect, or another doubt; inactive = no such curve, though single readings can be large; an effect the other way counts as inactive or inconclusive. Potency is the fitted concentration of half-maximal effect.

SMILES | KB-3-1 tox | ELG1 DNA repair | KB-V1 MDR tox | MCF10A rereplic | SW480 rereplic
c1ccc([C@H]2CNCCN2CCc2cccc3ccccc23)cc1 | i | 15% | i | 7% | ?
COc1cccc(C(=O)COc2ccc(NC(=O)c3cccs3)cc2)c1 | · | 15µM* | · | ? | 0%
Cc1cc(N2CCCC2=O)cc(C)c1S(=O)(=O)NCCOc1ccc(C(C)(C)C)cc1 | ? | 21µM* | ? | ? | 17%
O=C1c2cnc3nc(SCc4ccccc4)nn3c2CC2c3ccccc3CCN12 (stereo not drawn) | i | -7% | i | 2.3µM* | 4.1µM*
N#Cc1c(C(F)(F)F)cc(-c2ccc(Cl)c(Cl)c2)nc1SCCN1CCOCC1 | i | -3% | ? | 4.1µM* | 16%
NC(=O)c1cccc(-c2ccnc3c2CC(C(=O)NCCC(F)(F)F)O3)c1 (stereo not drawn) | i | · | i | · | ·
CCc1ccc(C(=O)Cn2cnc3cc([N+](=O)[O-])ccc3c2=O)cc1 | i | ? | i | 2% | 4%
COc1ccccc1-c1sc2ccccc2c1-c1ccc(O)cc1 | i | -1% | i | ? | 16µM*
COC(=O)c1sc(C(C)(C)C)cc1CS(=O)(=O)c1ccccn1 | i | 16µM* | ? | 0% | -24%
O=C1COc2ccc(C(=O)COC(=O)c3nc(Cl)ccc3Cl)cc2N1 | i | 3% | i | -1% | -1%
O=C(CC1(O)C(=O)Nc2ccccc21)c1ccccc1 (stereo not drawn) | i | 15% | i | 6% | -15%
CO[C@H]1C[C@@H]2CC[C@@H](C)[C@@](O)(O2)C(=O)C(=O)N2CCCC[C@H]2C(=O)O[C@H]([C@H](C)C[C@@H]2CC[C@@H](O)[C@H](OC)C2)CC(=O)[C@H](C)/C=C(/C)[C@@H](O)[C@@H](OC)C(=O)[C@H](C)C[C@H](C)C=C/C=C\C=C/1C | i | · | ? | · | ·
COc1ccc(CN(C(=O)/C=C/C(=O)c2ccc(OC)cc2O)C(C(=O)NC2CCCCC2)c2ccncc2)cc1 (stereo not drawn) | i | 16µM* | 2.6µM* | 14% | ?
N#CC1(NC(=O)CSc2nc3ccccc3s2)CCCCC1 | i | 2% | 16µM* | 22% | -2%
CC(C1CC1)N(Cc1ccccc1)C(=S)Nc1cccc(C(F)(F)F)c1 (stereo not drawn) | i | 13% | i | 2% | -5%
COc1cc(/C=C/C(=O)OCC(=O)c2ccc(OC(F)F)cc2)ccc1O | i | 18µM* | i | ? | 6%
O=C(O)c1ccccc1-c1ccccc1C(=O)NNc1ccccc1 | i | -3% | i | 3% | 18µM*
O=C(c1ccc2c(=O)n(-c3ccccc3)c(=O)[nH]c2c1)N1CCN(Cc2cccs2)CC1 | i | · | i | · | ·
COc1ccc(NC(=O)CSc2nnc(-c3ccccc3Cl)n2Cc2ccco2)c(OC)c1 | i | ? | i | 4% | 15%
COc1cc([N+](=O)[O-])cc2cc(C(=O)N3CCN=C3c3ccccc3)c(=O)oc12 | i | -11% | i | 4% | 2%
O=C(/C=C/c1ccccc1)Nc1ccc(S(=O)(=O)N2CCOCC2)cc1 | i | · | ? | 13% | -5%
O=C(Nc1ccccc1Cl)c1cc(=O)c2ccccc2o1 | i | ? | ? | 23% | -1%[9.22 µM]
O=C(NC1CCCCCC1)c1c(O)nc2sccn2c1=O | ? | 23% | 15µM* | -3% | 6%
Cc1ccc(Cn2c(=N)c(C(=O)NCC3CCCO3)cc3c(=O)n4cccc(C)c4nc32)cc1 (stereo not drawn) | i | -2% | i | 21µM* | 8.2µM*
Clc1ccccc1-c1nnc2sc(C3COc4ccccc4O3)nn12 (stereo not drawn) | i | 6% | 16µM* | -3% | 0%
SMILES | KB-3-1 tox | ELG1 DNA repair | KB-V1 MDR tox | MCF10A rereplic | SW480 rereplic
Cc1cc(S(=O)(=O)N2CCN(c3ccccc3F)CC2)ccc1-n1cnnn1 | ? | -11% | 21µM* | 8% | 1%
CC(C)(C)C1CCC2(CC1)C(C#N)=C(SCC(=O)Nc1ccccc1)NC(=O)C2C#N (stereo not drawn) | ? | ? | i | 9.2µM* | ?
Cc1ccc(S(=O)(=O)n2nc(OC(=O)c3ccccc3F)cc2N)cc1 | i | -1% | i | 13% | -10%
C/C=C(/C)C(=O)OC(C)(C)[C@@H]1Cc2c(ccc3ccc(=O)oc23)O1 | i | -5% | i | 20% | -1%
COc1ccc(C(=O)Nc2ccc(S(=O)(=O)Nc3nccnc3OC)cc2)cc1 | ? | ? | 18µM* | 7% | 18%
O=C(CSc1nnc2scc(-c3ccccc3)n12)Nc1ccc2c(c1)OCCO2 | i | ? | i | 14% | -5%
C(=N\n1cnnc1)/c1cccn1-c1ccccc1 | i | 14% | i | -2% | -8%
CC1=C(C(=O)N2CCOCC2)CC(CC(=O)NCCCN(C)C)C(=O)N1CCC1=CCCCC1 (stereo not drawn) | i | · | i | · | ·
CCOC(=O)N1CCc2c(sc3c2c(=O)n(Cc2ccccc2)c(=O)n3CC(=O)NCC2CCCO2)C1 (stereo not drawn) | i | -8% | i | 0% | -7%
Cc1ccc(S(=O)(=O)c2nc(Nc3ccccc3)sc2Cl)cc1 | ? | -18% | i | ? | 6%
C=C1[C@@H](O)[C@@H]2O[C@]3(CC[C@H](/C=C/[C@@H](C)[C@@H]4CC(C)=CC5(O[C@H](C[C@@](C)(O)C(=O)OC)CC[C@H]5O)O4)O3)CC[C@H]2O[C@@H]1[C@@H](O)C[C@H](C)[C@H]1OC2(CCCCO2)CC[C@H]1C (stereo partly drawn) | ? | ? | 18µM* | ? | ?
COc1ccc(Cn2c(-c3ccco3)nc3oc4cc(OC)ccc4c(=O)c3c2=O)cc1 | i | 0% | i | 2% | 1%
Cc1cc(Cl)ccc1NS(=O)(=O)c1ccc2c(c1)CC(C)N2C(=O)C1CCC1 (stereo not drawn) | ? | · | i | · | ·
CCCN(CC(=O)Nc1ccccc1OC)C(=O)c1ccc(COc2ccccc2)o1 | i | -8% | ? | -8% | -12%
CN(C)S(=O)(=O)c1cccc(NC(=O)/C=C/c2ccc(S(=O)(=O)N3CCOCC3)cc2)c1 | · | 23µM* | · | ? | 2%
O=C(O)c1ccccc1-c1c2ccc(=O)cc-2oc2cc(O)ccc12 | · | · | · | -2% | -4%
O=C(Nc1ccccc1)N1CCCC(c2nc(-c3cccs3)no2)C1 (stereo not drawn) | i | -13% | 12µM* | 0% | -4%
C#CCN(C)Cc1ccccc1 | i | 0% | i | ? | ?
CCCn1c(=O)c(C(=O)NCc2ccccn2)c(O)c2ccccc21 | i | 0% | i | ? | ?
CCN(CC)C(=O)COn1c(SCC(=O)N(CC)CC)nc2ccccc2c1=O | i | -6% | 16µM* | -1% | -8%
O=C1C=CC(=Nc2ccc(F)cc2)O1 | i | · | ? | 18µM* | ?
COc1ccccc1CNC(=O)C(CCSC)NC(=O)c1cccc(S(=O)(=O)N2CCOCC2)c1 (stereo not drawn) | i | -21% | i | 7% | -5%
COc1ccc(C(=O)Nc2ccc(C)c(S(=O)(=O)N3CCCCCC3)c2)cc1 | ? | ? | ? | ? | 0%
O=C(/C=C/c1ccc2ccccc2n1)N1CCN(c2ccccc2)CC1 | i | -5% | ? | -8% | -16%
CC(C)c1ccc(CCNC(=O)c2ccc([N+](=O)[O-])cc2)cc1 | i | 9.2µM* | i | -3% | 1%

Screens: PubChem BioAssay, National Center for Advancing Translational Sciences (NCATS)
